This excerpt belongs to a sample that is enriched for hits.
HT1080NT lethal: qHTS for induction of synthetic lethality in tumor cells producing 2HG: qHTS for the HT-1080-NT fibrosarcoma cell line; HT-1080-NT fibrosarcoma viability, CellTiter-Glo ATP luminescence, 48 h; Potency, µM (titrated, usually from 46.1 µM), for inactives: at the highest dose activity, negative = less viability, actives largely listed as cytotoxic; 360,000 tested, 1.6% active; AID 686970, 2013;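 also: NT is the 2HG producing partner of a matched IDH1 knockdown line; potency is read from the fitted curve at half-maximal effect; 0% = DMSO-treated cells and -100% = media-only wells without cells; nearly all actives have a fitted effect of over 55% in size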
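Luminescent CellTiter-Glo readout after 48 hours of compound exposure at 37 degrees C defined viability of HT-1080-NT cells. Activity was normalized to DMSO wells and cell-free media wells; concentration-response curves were fitted and assigned curve classes.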
12-LOX inh: Primary qHTS assay for inhibitors of human arachidonate 12S-lipoxygenase (ALOX12): Round 2; Polyunsaturated fatty acid lipoxygenase ALOX12 (Homo sapiens), P18054; purified 12hLO, xylenol orange hydroperoxide absorbance; Potency, µM (doses to about 108 µM), for the others: at the top dose activity change, negative = inhibition, hits mostly inhibitors; 580,000 tested, 1.1% active; also: potency is read from the fitted curve at half-maximal effect
Target sequence (P18054 whole entry, looked up): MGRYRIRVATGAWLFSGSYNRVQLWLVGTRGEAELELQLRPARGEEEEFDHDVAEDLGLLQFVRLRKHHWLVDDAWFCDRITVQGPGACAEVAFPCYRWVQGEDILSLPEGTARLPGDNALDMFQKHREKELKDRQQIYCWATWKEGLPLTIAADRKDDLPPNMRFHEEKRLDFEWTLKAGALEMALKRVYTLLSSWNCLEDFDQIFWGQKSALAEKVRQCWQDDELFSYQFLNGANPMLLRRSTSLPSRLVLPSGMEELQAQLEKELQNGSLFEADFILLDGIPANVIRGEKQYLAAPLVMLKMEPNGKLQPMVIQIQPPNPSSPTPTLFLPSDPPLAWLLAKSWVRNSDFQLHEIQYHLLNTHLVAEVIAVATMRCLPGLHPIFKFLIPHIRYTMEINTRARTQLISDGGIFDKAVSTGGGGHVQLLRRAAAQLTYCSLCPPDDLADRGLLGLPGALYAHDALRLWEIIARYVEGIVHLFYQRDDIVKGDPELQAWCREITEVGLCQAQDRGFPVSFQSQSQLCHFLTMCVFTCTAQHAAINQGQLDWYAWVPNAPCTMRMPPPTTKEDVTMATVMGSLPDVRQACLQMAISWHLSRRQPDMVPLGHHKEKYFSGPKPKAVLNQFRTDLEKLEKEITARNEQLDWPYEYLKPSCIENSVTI
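Hydroperoxide product was detected by ferrous iron/xylenol orange as the 573 to 405 nm absorbance ratio. Arachidonic acid at 40 uM (final) was turned over for 30 min at room temperature by 150 nM human 12hLO, pH 7.0 Hepes buffer, after 15 min compound preincubation.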
IL1B secr inh: qHTS for Inhibitors of Inflammasome Signaling: IL-1-beta AlphaLISA Primary Screen | activity change, % at 57.5 µM | THP-1 LPS/ATP IL-1B secretion, AlphaLISA, 16 h; active compounds read low | 360,000 tested, 4.7% active; in the data active = activity change below about -50%; inconclusive = mostly about -30% to -49%
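THP-1 cells pretreated 1 hr with compounds (up to 57.5 uM final), then stimulated with LPS (250 ng/mL final) plus ATP (1.25 mM final); secreted IL-1B measured by AlphaLISA after 16 hr, decreased signal indicating inhibition.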
TDP1 cell CPT: qHTS for Inhibitors of human tyrosyl-DNA phosphodiesterase 1 (TDP1): qHTS in cells in presence of CPT; 420,000 tested, 12% active; chicken DT40 Tdp1-/-;hTDP1 cells + 20 nM CPT, ATP luminescence, 48 h; Potency, µM (highest dose often 46.2 µM), for inactives: top-dose activity change, negative = growth inhibition, most hits filed as inhibitors; AID 686979, 2013; also: potency is read from the fitted curve at half-maximal effect; nearly all actives have a fitted effect of over 55% in size
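Chicken DT40 Tdp1-/- cells complemented with human TDP1, 400 cells/well, exposed to compounds plus 20 nM camptothecin for at least 48 h at 37 C; viability read as ATP content by CellTiter-Glo luminescence.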
TDP1 cell noCPT: qHTS for Inhibitors of human tyrosyl-DNA phosphodiesterase 1 (TDP1): qHTS in cells in absence of CPT; DT40 Tdp1-/- hTDP1 cells, no CPT, ATP luminescence, 48 h; Potency, µM (highest dose often 46.2 µM), without a hit: top-dose activity change, negative = growth inhibition, actives largely listed as inhibitors; 420,000 tested, 15% active; AID 686978, 2013; also: potency is read from the fitted curve at half-maximal effect; nearly all actives have a fitted effect of over 55% in size
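No-CPT arm: Tdp1-/-;hTDP1 DT40 cells (400/well) plus compounds, incubated ≥48 hr at 37 °C. Readout CellTiter-Glo luminescence.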
HT1080 IDH1KD tx: qHTS for induction of synthetic lethality in tumor cells producing 2HG: qHTS for the HT-1080-IDH1KD cell line; AID 686971, 2013; Potency, µM (highest dose often 46.1 µM), without a hit: top-dose activity, negative = toxicity, actives largely listed as cytotoxic; 360,000 tested, 2% active; HT-1080 IDH1 knockdown viability, ATP luminescence, 48 h;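 also: potency is read from the fitted curve at half-maximal effect; 0% = DMSO wells and -100% = cell-free medium wells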
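Knockdown cells (IDH1KD HT-1080) received compounds 2 h after plating at 750 cells/well and were kept 48 h at 37 °C in 5% FBS RPMI. A CellTiter-Glo luminescence read gave % activity for curve fitting.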
An asterisk follows results filed as active; ? = inconclusive; nt = no result shown; [ ] = dose if it differs, or a comment. Unless noted, calls follow the shape of the dose curve; as a rule, active = well fitted curve in the direction sought with a large enough effect; inconclusive = small, poorly fitted or top-dose-only effect, or another doubt; inactive = no such curve, though single readings can be large; an effect the other way counts as inactive or inconclusive. Unless noted, % is scaled to controls: 0 for no effect and ±100 for the full control effect.

SMILES	HT1080NT lethal	12-LOX inh	IL1B secr inh	TDP1 cell CPT	TDP1 cell noCPT	HT1080 IDH1KD tx
CC(C)(C)c1ccc(-n2ncc3c2CCCC3NC(=O)CCN2CCCO2)cc1 (stereo not drawn)	-10%	14%	38	23µM*	?	-7%
O=C(N/N=C/c1cccs1)C1COc2ccccc2O1 (stereo not drawn)	?	2%	20	?	16µM*	?
COc1cccc(-n2c(SCC(=O)Nc3ccc4c(c3)CCC4)nc3ccccc3c2=O)c1	-9%	-8%	1	?	9.2µM*	-14%
COC(=O)COC(=O)c1oc2ccc(OC)cc2c1C	nt	-25%	nt	nt	nt	nt
CCOC(=O)c1ccc(Nc2nnc(C(C)(C)C)c(=O)[nH]2)cc1	-24%	0%	-91*	?	23µM*	?
CCn1cc(C(=O)N2CCCC(CCc3cccc(F)c3)C2)cn1 (stereo not drawn)	nt	9%	nt	nt	nt	nt
CCOC(=O)C1CCN(C(=O)CCCNC(=O)Cn2cnc3sc(C)c(C)c3c2=O)CC1	8%	-11%	-68*	4%	0%	3%
Cc1cc(-c2ccc(N=Nc3ccc4c(S(=O)(=O)O)cc(S(=O)(=O)O)c(N)c4c3O)c(C)c2)ccc1N=Nc1ccc2c(S(=O)(=O)O)cc(S(=O)(=O)O)c(N)c2c1O	nt	159%	nt	7.5µM*	12µM*	nt
Cc1c(Cl)ccc2c(C(O)CBr)cc(-c3ccccc3)nc12 (stereo not drawn)	?	?	-86*	?	16µM*	?
Cn1c2c(c(=O)n(C)c1=O)C(c1cc(Br)ccc1F)CC(=O)N2 (stereo not drawn)	nt	-4%	nt	10%	-22%	nt
OC(COc1cccc2ccccc12)CN1CCCC1 (stereo not drawn)	-2%	35%	-9	2%	-5%	-17%
CC1(C(=O)NCCc2ccccc2)Cc2c(-c3ccc4c(c3)OCO4)ccnc2O1 (stereo not drawn)	?	2%	-7	?	2.9µM*	?
Cc1ccc(S(=O)(=O)N2[C@H](CC(=O)OCc3ccccc3)OC[C@@H]2C)cc1	3%	7%	22	-30%	?	-3%
CC(C)(C)CN[C@@H](Cn1ccc(=O)[nH]c1=O)C(=O)O	nt	12%[176 µM]	nt	nt	nt	nt
Cn1c(=O)c2sc3c(c2n(CC(=O)c2ccccc2)c1=O)COC(C)(C)C3	nt	35%	nt	nt	nt	nt
COc1ccc(-c2nc3cc(C)ccn3c2NC(=O)c2ccccc2OC)cc1	?	0%	48	?	?	?
COc1ccc(C2=NN(C(=O)c3ccccc3)C(c3ccccc3)C2)cc1 (stereo not drawn)	nt	38%	nt	nt	nt	nt
O=C(C1=C[C@@H](C2CCCCC2)C[C@@H](OCc2ccc(CO)cc2)O1)N1CCN(Cc2ccc3c(c2)OCO3)CC1	?	-3%	-63*	?	16µM*	?
COc1ccc(N2CCN(CCCNC(=O)c3sc4ncccc4c3-n3cccc3)CC2)cc1	nt	2%	nt	?	?	nt
COC(=O)c1ccc(N2CCC(c3cc(-c4ccc(OC)cc4)n[nH]3)CC2)c([N+](=O)[O-])c1	?	0%	-8	21µM*	18µM*	?
CC(C)(C)NC(=O)COc1ccc(CNc2ncn[nH]2)cc1	25%	4%	-2	5%	-21%	?
O=C(c1ccsc1)N1CCC(Oc2cccc(F)c2)C1 (stereo not drawn)	nt	8%	nt	nt	nt	nt
O=C(CN1C2=NCCN2c2ccccc21)c1ccc(Br)cc1	-26%	0%	-25	?	?	-15%
CCO[C@@H]1OC(C(=O)N2CCN(Cc3ccc4c(c3)OCO4)CC2)=C[C@H](C)[C@H]1CCCO	-1%	-54%	-3	-7%	?	3%
CCCC[C@@H]1CC2=C(C(=O)OC(C)(C)O2)[C@H](c2ccc(C(C)C)cc2)O1	?	?	48	-29%	?	-25%
SMILES	HT1080NT lethal	12-LOX inh	IL1B secr inh	TDP1 cell CPT	TDP1 cell noCPT	HT1080 IDH1KD tx
CC(=O)N1CCc2nc3sc(C(=O)Nc4ccccc4F)c(N)c3c(C(F)(F)F)c2C1	nt	-6%	nt	nt	nt	nt
CN1OC[C@@H]2CN(C(=O)C(C)(C)C)[C@H](c3cccc(-c4ccccc4)c3)C[C@@H]21	10%	8%	-1	-20%	-6%	9%
Cc1ccc(NC(=O)C2CCCN(C(=O)c3ccc(Cl)cc3)C2)cc1S(=O)(=O)N1CCOCC1 (stereo not drawn)	-9%	-3%	-19	21µM*	16µM*	-2%
CCC1(c2ccccc2)NC(=O)N(CC(=O)NNC(=O)COc2ccc(Cl)cc2C)C1=O (stereo not drawn)	-1%	2%	-10	2%	6%	-16%
Cn1c(=O)c2c(SCC(=O)NCc3ccco3)nc(-c3cccc(F)c3)nc2n(C)c1=O	nt	-20%	nt	-12%	-9%	nt
COc1ccc(/C=C/C(=O)NCCN2CCOCC2)cc1OC	1%	0%	-4	?	21µM*	-7%
Cc1ccc(C(CCNCc2ccccc2)c2ccco2)cc1 (stereo not drawn)	nt	-13%	nt	nt	nt	nt
O=C(NCCSCc1ccco1)Nc1ccc(Cl)cc1	0%	0%	-5	?	12µM*	-5%
COc1cc2c(cc1OC)/C(=C/c1ccc(Br)cc1)C(=O)OC2	?	?	0	?	18µM*	?
CCOC(=O)C1=C(N)c2ccccc2CC1C1CCCC1 (stereo not drawn)	0%	-1%	-8	26µM*	?	-1%
COC(=O)C1=C(C(=O)OC)SC(=C2C(=S)C(C)(C)N(C(=O)C3CC3)c3ccccc32)S1	-3%	-29%	-50*	?	?	?
O=C(OC(C(=O)NCC1CCCO1)c1ccccn1)c1cccs1 (stereo not drawn)	0%	-6%	-56*	-2%	-3%	14%
O=S(Cc1cc(Sc2ccccc2)nc(-c2ccccc2)n1)c1ccccc1 (stereo not drawn)	?	0%	-7	?	16µM*	?
Cc1cccc(C)c1NC(=O)C(c1ccccc1)N1CCN(c2ccc(C(F)(F)F)cn2)CC1 (stereo not drawn)	3%	-4%	0	23µM*	?	0%
CCOC(=O)c1ccc(NC(=O)CCCn2c(=O)c3cccn3c3ccccc32)cc1	nt	-28%	nt	?	?	nt

From PubChem BioAssay
